Values joined by “and” are separate entries in the source; they are usually repeats but may differ in a detail not shown here. Equal values may be shown once. Out of some 290,000 compounds screened, about 27,000 (9.3%) were called active. The entries come from a sample that favours actives as a whole. A number with no mark means an inactive call. Rule as the data show it: active = inhibition mostly above about 28% (no sharp cut-off); inactive = mostly below about 43%.
Assay: A qHTS for Small Molecule Inhibitors of Shiga Toxin; also: 0% is about no effect
Conditions: Vero cells, Shiga toxin protein synthesis inhibition reporter; at 38.7 µM, active compounds read high

Q: Which inhibition does the source give for `O=C(Nc1ccncc1)c1ccc([N+](=O)[O-])cc1Cl` here?
A: -1.95%

Q: For `O=C(CCn1nnc2ccccc21)OCC(=O)c1ccc([N+](=O)[O-])cc1`, which inhibition is on record?
A: -9.08%

Q: For `Cc1ccc(C(=O)NC(=S)Nc2ccccc2C)cc1`, which inhibition is on record?
A: 97.5% (active)

Q: With `Cc1cccc(C(=O)NCCCN2CCCC2=O)c1` as the compound, how does the inhibition read?
A: -5.25%

Q: For `Cc1ccc(CN2CCN(c3ncccn3)CC2)c(C)c1`, which inhibition is on record?
A: 6.99%

Q: For `Cc1ccc(NC(=O)C2CC2c2ccccc2)cc1` (stereo unspecified), which inhibition is on record?
A: 32% (active)

Q: With `NC(=O)Cn1cc(/C=N\NS(=O)(=O)c2ccccc2)c2ccccc21` as the compound, how does the inhibition read?
A: -5.18%

Q: With `O=C(CN1C(=O)COc2ccc(Cl)cc21)N1CCOCC1` as the compound, how does the inhibition read?
A: -1.98%

Q: For `CCOc1cccc(-n2nnnc2-c2ccc(OC)cc2)c1`, which inhibition is on record?
A: 0.378%

Q: Which inhibition does the source give for `Cc1cccc(OCC(=O)NCCCNC(=O)c2ccccn2)c1` here?
A: -11.4%

Q: With `Cc1csc(SCC(=O)Nc2sccc2C#N)n1` as the compound, how does the inhibition read?
A: 34%

Q: With `O=C(CSCc1ccccc1)Nc1ccccc1` as the compound, how does the inhibition read?
A: 50.8% (active)

Q: For `Cc1cc(NC(=O)CCN2CCN(Cc3ccccc3)CC2)ccc1Br`, which inhibition is on record?
A: 3.31%

Q: With `CCOC(=O)C1C(c2ccc(Cl)cc2)NC(=S)NC1(O)C(F)(F)F` (stereo unspecified) as the compound, how does the inhibition read?
A: -9.88%

Q: Which inhibition does the source give for `CCN(CC)CCCNC(=O)c1cn(C)c2ccc(S(=O)(=O)N(C)C3CCCCC3)cc2c1=O` here?
A: -11.8%

Q: For `Cc1onc(NC(=O)c2ccc([N+](=O)[O-])o2)c1Br`, which inhibition is on record?
A: 71.2% (active)

Q: For `CCN(CC(=O)Nc1ccc2c(c1)OCO2)S(=O)(=O)c1ccccc1`, which inhibition is on record?
A: 2.17%

Q: Which inhibition does the source give for `O=C(N/N=C/c1ccccn1)C12CC3CC(CC(C3)C1)C2` here?
A: 0% (active)

Q: With `Cc1ccc(Cn2c(C)c3cnn(CC(=O)NCc4ccccn4)c(=O)c3c2C)cc1` as the compound, how does the inhibition read?
A: -6.49%

Q: For `O=C(CCl)N(Cc1cccc([N+](=O)[O-])c1)c1cccc(Cl)c1`, which inhibition is on record?
A: -27.9%

Q: For `O=C(COC(=O)CCc1c[nH]c(=O)[nH]1)Nc1ccccc1Cl`, which inhibition is on record?
A: -3.38%

Q: Which inhibition does the source give for `CC(C)(C)c1ccc(OC2=CS(=O)(=O)c3ccccc32)cc1` here?
A: 135% (active)

Q: Which inhibition does the source give for `COc1ccccc1-n1ccnc1SCC(=O)NC(C)(C)C` here?
A: 18.7%

Q: For `O=C(COC(=O)c1ccc(O)cc1)Nc1nccs1`, which inhibition is on record?
A: 28%

Q: For `Cc1ccc(CNS(=O)(=O)c2ccc3c(c2)N(C)CCO3)cc1`, which inhibition is on record?
A: -2.13%

Q: With `COc1cc(C(=O)NC(=S)NCc2ccco2)cc(OC)c1OC` as the compound, how does the inhibition read?
A: -9.57%

Q: With `COc1ccc2nc(NC(=O)[C@@H]3CCCN3C(=O)c3cccs3)sc2c1` as the compound, how does the inhibition read?
A: 60.1%

Q: For `Cc1ccc(N2CCN(C3=NC(=O)/C(=C\c4cccs4)S3)CC2)cc1`, which inhibition is on record?
A: -4.1%

Q: Which inhibition does the source give for `Cc1ccc(/C([O-])=C(/C(=S)NCc2ccco2)[n+]2ccccc2)cc1[N+](=O)[O-]` here?
A: -8.48%

Q: With `CN(Cc1ccccc1Cl)C(=O)C1CCC(=O)N(CCc2cccc(F)c2)C1` (stereo unspecified) as the compound, how does the inhibition read?
A: 2.46%

Q: Which inhibition does the source give for `O=C(CSc1cccc[n+]1[O-])c1ccc(Cl)cc1` here?
A: 5.16%

Q: With `Oc1ccccc1CN1CCN(C(c2ccccc2)c2ccccc2)CC1` as the compound, how does the inhibition read?
A: -6.21%

Q: For `Cc1cnc(NC(=O)C2CCCC2)s1`, which inhibition is on record?
A: 28.6%

Q: Which inhibition does the source give for `Cc1ccc(SCc2c(C(=O)N/N=C/c3cccnc3)nnn2-c2nonc2N)cc1` here?
A: -5.04%

Q: For `COc1ccc(CCNc2nc3ccc(C)cc3n3cnnc23)cc1OC`, which inhibition is on record?
A: 4.18%

Q: With `COc1ccc(NC(=O)CCCC2CCCCC2)c(OC)c1` as the compound, how does the inhibition read?
A: 72.3% (active)

Q: With `COc1ccc(N(CC(=O)NCC2CCCO2)C(=O)CCC(=O)Nc2nccs2)c(OC)c1` (stereo unspecified) as the compound, how does the inhibition read?
A: 16.4%

Q: Which inhibition does the source give for `CN(C)/C=C(/C(=O)c1ccc(Cl)cc1)S(=O)(=O)c1ccccc1` here?
A: 64.1% (active)

Q: With `Cc1nc2ccccc2cc1OCc1ccc(F)cc1` as the compound, how does the inhibition read?
A: 29.8% (active)

Q: With `CC(=O)Oc1ccc(NC(=O)CCC2CCCCC2)c(C(=O)O)c1` as the compound, how does the inhibition read?
A: 9.77%

Q: Which inhibition does the source give for `FC(F)(F)c1cccc(N/N=C/c2ccccc2)c1` here?
A: 33.8%

Q: For `O=C(Nc1ccc(CSc2ccccc2)cc1)c1ccc(CN2CCOCC2)cc1`, which inhibition is on record?
A: 7.03%

Q: With `CN1CCN(S(=O)(=O)c2cccc(C(=O)O)c2)CC1` as the compound, how does the inhibition read?
A: 24%

Q: Which inhibition does the source give for `CCCc1ccc(OCCNC(=O)c2ccccc2Br)cc1` here?
A: 34.3%

Q: Which inhibition does the source give for `COc1ccc(CCN(C)C(=O)C23CC4CC(CC(Cl)(C4)C2)C3)cc1OC` here?
A: -8.99%

Q: Which inhibition does the source give for `CC(=O)NCCC(=O)Nc1nc(C)c(Cc2ccc3c(c2)OCO3)s1` here?
A: 13.3%

Q: Which inhibition does the source give for `O=C(Nc1ccc(C(=O)NCc2ccccc2Cl)cc1)C1=CSCCO1` here?
A: 47.1% (active)

Q: Which inhibition does the source give for `O=C(c1ccc(F)cc1)N1CCCC(C(=O)N2CCCCC2)C1` (stereo unspecified) here?
A: 4.46%

Q: Which inhibition does the source give for `COc1ccccc1CSc1ncc(-c2ccc([N+](=O)[O-])cc2)[nH]1` here?
A: 54.5% (active)

Q: For `COc1ccc(N2CCN(C(C)=C3C(=O)c4ccccc4C3=O)CC2)cc1`, which inhibition is on record?
A: 66.2% (active)

Q: With `CNC(=O)n1ccc(C(=O)N2CCCCC2)n1` as the compound, how does the inhibition read?
A: -5.37%

Q: Which inhibition does the source give for `Cc1ccc(C(=O)CCC(=O)N(C)CC(=O)Nc2c(Cl)cccc2Cl)cc1` here?
A: 12.9%

Q: With `CCNC(=S)N(CCN(CC)CC)Cc1cc2cc3c(cc2[nH]c1=O)OCCO3` as the compound, how does the inhibition read?
A: 37.5%

Q: With `Cc1ccccc1N1CCN(C2CCCN(C(=O)c3ocnc3C)C2)CC1` (stereo unspecified) as the compound, how does the inhibition read?
A: -9.46%

Q: Which inhibition does the source give for `Cc1ccc(C(C)C)c(OCCSc2nc3ccccc3n2CC(=O)O)c1` here?
A: -6.58%

Q: For `CCc1ccc(NC(=O)CCNS(=O)(=O)c2cccs2)cc1`, which inhibition is on record?
A: 53.4% (active)

Q: Which inhibition does the source give for `COc1ccc(CN2CCc3nc(Nc4ccccc4)ncc3C2)c(OC)c1OC` here?
A: 3.91%

Q: With `CCCc1nn(C)c2c(=O)[nH]c(-c3cc(S(N)(=O)=O)ccc3OCC)nc12` as the compound, how does the inhibition read?
A: -4.47%

Q: With `Nc1ccccc1SCc1cc([N+](=O)[O-])cc2c1OCOC2` as the compound, how does the inhibition read?
A: 62% (active)

Q: With `O=C(NCCO)C(=O)NCC(c1ccc2c(c1)OCO2)N1CCN(c2ccc(F)cc2)CC1` (stereo unspecified) as the compound, how does the inhibition read?
A: 17.7%

Q: For `CCOc1ccccc1N1CCN(C(=O)c2ccc3[nH]c(C)c(C)c3c2)CC1`, which inhibition is on record?
A: -2.3%

Q: Which inhibition does the source give for `O=C(CCc1ccccc1)NNc1ccc(F)cc1` here?
A: -4.35%

Q: For `CCN(CC(=O)NCc1cccs1)C(=O)c1cccc(S(=O)(=O)Nc2ccccc2OC)c1`, which inhibition is on record?
A: 25.8%

Q: With `O=C(Nc1ccc(-c2csc(Nc3cccc(C(F)(F)F)c3)n2)cc1)c1cccc(C(F)(F)F)c1` as the compound, how does the inhibition read?
A: -5.94%

Q: Which inhibition does the source give for `CSc1ccc(/C=C/C(=O)NC23CC4CC(CC(C4)C2)C3)cc1` here?
A: 103% (active)

Q: With `COc1ccc(COCC(O)CN2CCC(C(N)=O)CC2)cc1` (stereo unspecified) as the compound, how does the inhibition read?
A: 18.1%

Q: With `Brc1ccc(CSc2ccc(-c3ccco3)nn2)cc1` as the compound, how does the inhibition read?
A: 99.8% (active)

Q: Which inhibition does the source give for `Cc1ccc(CNC(=O)C2(C(F)(F)F)C/C(=C\Cc3ccccc3)CCCO2)o1` (stereo unspecified) here?
A: -4.26% and 0.0699%

Q: With `Cc1nn(-c2ccccc2)c(C)c1/C=C/C(=O)OC(C)C(N)=O` (stereo unspecified) as the compound, how does the inhibition read?
A: -6.62%

Q: For `CCCCCn1c(=O)[nH]c2cc(C(=O)NCCCN3CCCCC3C)ccc2c1=O` (stereo unspecified), which inhibition is on record?
A: -23.9%

Q: For `Cc1ccc(S(=O)(=O)N(C)C)cc1NC(=O)COC(=O)C1COc2ccccc2O1` (stereo unspecified), which inhibition is on record?
A: -6.06%

Q: With `COc1ccc(CCNC(=O)C2CCCN(S(=O)(=O)c3ccc(OC)cc3)C2)cc1` (stereo unspecified) as the compound, how does the inhibition read?
A: 2.44%

Q: With `COc1ccccc1CCNC(=O)C1CCN(C(=O)/C=C/c2ccccc2)CC1` as the compound, how does the inhibition read?
A: 39.9%

Q: For `CCOc1ccc(/C=N/Nc2nncc(-c3ccccc3)n2)cc1OC`, which inhibition is on record?
A: 8.48%

Q: With `N/C(=N\OC(=O)Cc1ccccc1[N+](=O)[O-])c1ccc(Br)cc1` as the compound, how does the inhibition read?
A: 49%

Q: With `O=C(O)C1CCN(C(=O)OCc2ccccc2)CC1` as the compound, how does the inhibition read?
A: 80.9% (active)

Q: Which inhibition does the source give for `CCOc1cc(/C=C(\C#N)c2nc(-c3cccs3)c(NC(C)=O)s2)ccc1O` here?
A: -0.261%

Q: Which inhibition does the source give for `COc1cccc(S(=O)(=O)NCc2ccc(C(=O)NCc3ccccn3)cc2)c1` here?
A: -7.83%

Q: Which inhibition does the source give for `O=C(NCc1ccncc1)C1CCCN(S(=O)(=O)c2ccc(Br)cc2)C1` (stereo unspecified) here?
A: -9.96%

Q: For `O=C(OCC(=O)c1c[nH]c2ccccc12)c1cccc(O)c1`, which inhibition is on record?
A: 69.8% (active)

Q: Which inhibition does the source give for `COC(=O)CSc1nnc(NC(=O)CCc2ccccc2)s1` here?
A: 10.7%

Q: With `COc1ccc(OCCCC(=O)NCCc2ccccc2)cc1` as the compound, how does the inhibition read?
A: -4.42%

Q: Which inhibition does the source give for `COc1cccc(Cn2cc(/C=N/NC(=O)c3cc(O)cc(O)c3)c3ccccc32)c1` here?
A: -3.1%

Q: For `CS(=O)(=O)Nc1ccc(C2=NN(S(C)(=O)=O)C(c3cccs3)C2)cc1` (stereo unspecified), which inhibition is on record?
A: 63.1% (active)

Q: For `Cc1c(/C=N\NC(=O)c2cc3ccccc3o2)c2ccccc2n1C`, which inhibition is on record?
A: 33.2%

Q: With `CCOC(=O)c1nc(-c2ccc3c(c2)OCO3)[nH]c1C` as the compound, how does the inhibition read?
A: 41% (active)

Q: Which inhibition does the source give for `Cc1c(OC(C)C(=O)N[C@@H](Cc2ccccc2)C(=O)O)ccc2c3c(c(=O)oc12)CCCC3` (stereo partly specified) here?
A: -5.08%

Q: With `Cc1cc(C)nc(SCC(=O)c2ccc(Cl)cc2)n1` as the compound, how does the inhibition read?
A: -6.93%

Q: With `O=C(Nc1cccc(Cl)c1Cl)c1ccccc1NC(=O)C1CC=CCC1C(=O)O` (stereo unspecified) as the compound, how does the inhibition read?
A: 35.7% (active)

Q: For `Oc1ccc(N2CCN(C(=S)NCc3ccccc3)CC2)cc1`, which inhibition is on record?
A: 17.4%

Q: For `CCOc1ccccc1NS(=O)(=O)c1c[nH]c(C(=O)OC)c1`, which inhibition is on record?
A: -3.38%

Q: Which inhibition does the source give for `O=C(c1ccccc1F)N1CCN(S(=O)(=O)c2ccc(Br)cc2)CC1` here?
A: -11.4%

Q: Which inhibition does the source give for `COc1cccc(CNS(=O)(=O)c2cc3c(cc2C)n(C)c(=O)c(=O)n3C)c1` here?
A: -2.17%

Q: With `O=C(c1ccc(Br)o1)N1CCN(CCOc2ccccc2)CC1` as the compound, how does the inhibition read?
A: -4.41%

Q: With `CSc1ccc(CNC(=O)c2ccc(NC(=O)C3=CSCCO3)cc2)cc1` as the compound, how does the inhibition read?
A: 16.6%

Q: For `CN(C)CCCN(C(=O)c1ccc(S(=O)(=O)N2CCCCCC2)cc1)c1nc2ccc(Br)cc2s1`, which inhibition is on record?
A: 0.697%
